Bioassay records: PubChem, National Center for Advancing Translational Sciences (NCATS)
SARS PLP yeast = SARS-CoV PLP inhibition in yeast | S. cerevisiae expressing SARS-CoV PLpro, growth rescue | 330,000 tested, 0.19% active | Potency, µM (series often up to 32.9 µM), without a hit: at the top dose activity, positive = growth rescue, actives largely listed as activators; note: potency is the fitted concentration of half-maximal effect; 0% is about no effect; nearly all actives have a fitted effect of over 55% in size
CHX counter = counter-screen for Shiga toxin inhibitors: cycloheximide protein synthesis inhibition | max response, % | cell reporter, cycloheximide protein synthesis inhibition counterscreen | 300,000 tested, 12% active; in the data active = max response mostly above about 13%, no sharp cut-off; inactive = mostly below about 14%; note: read at 38.3 µM for the half of the compounds with a filed dose; 0% is about no effect
Shiga inhibitor = Shiga toxin inhibition; 290,000 tested, 9.2% active; AID 2315; inhibition, % at 38.7 µM; Vero cells, Shiga toxin protein synthesis inhibition reporter; in the data active = inhibition mostly above about 28%, no sharp cut-off; inactive = mostly below about 43%; note: 0% is about no effect
NS1 function inh = inhibitors of influenza NS1 protein function; Potency, µM (titrated, usually from 46.1 µM), without a hit: at the top dose activity, positive = more growth; AID 2326; 270,000 tested, 0.4% active; note: potency is the fitted concentration of half-maximal effect; actives are rising curves; nearly all actives have a fitted effect of over 50% in size
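Compounds were scored for reversing the slow growth caused by influenza A NS1 in S. cerevisiae, measured by optical density at 600 nm. Assay medium contained 2% galactose at pH 6.0; NS1-free yeast of the same strain were the positive control.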
TbPYK inhibitor = T. brucei pyruvate kinase inhibition; Q57TT1; TbPYK enzyme, Kinase-Glo Plus ATP luminescence, 45 min; Potency, µM (doses to about 76.8 µM), for the others: at the top dose activity, negative = inhibition, hits mostly inhibitors; 410,000 tested, 0.12% active; AID 624173; active = well fitted curve in the direction sought with a large enough effect; inconclusive = small, poorly fitted or top-dose-only effect, or another doubt; inactive = no such curve, though single readings can be large; an effect the other way counts as inactive or inconclusive; note: potency is the fitted concentration of half-maximal effect; % is set by controls: 0 for no effect and ±100 for the full control effect; nearly all actives have a fitted effect of over 50% in size
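Glycolytic pyruvate kinase of T. brucei was incubated with substrate, test compound and 130 uM ADP for 45 minutes at room temperature. Luminescent Kinase-Glo Plus signal was measured after 10 minutes.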
LmPK inhibitor = inhibitors of Leishmania mexicana pyruvate kinase; Q27686; purified LmPK, Kinase-Glo ATP luminescence, 1 h; Potency, µM (top dose mostly 57.5 µM), for inactives: at the highest dose activity change, negative = inhibition, actives largely listed as inhibitors; 290,000 tested, 0.37% active; AID 1721; active = well fitted curve in the direction sought with a large enough effect; inconclusive = small, poorly fitted or top-dose-only effect, or another doubt; inactive = no such curve, though single readings can be large; an effect the other way counts as inactive or inconclusive; note: potency is the fitted concentration of half-maximal effect; % is set by controls: 0 for no effect and ±100 for the full control effect
Target sequence (Q27686 whole entry, looked up): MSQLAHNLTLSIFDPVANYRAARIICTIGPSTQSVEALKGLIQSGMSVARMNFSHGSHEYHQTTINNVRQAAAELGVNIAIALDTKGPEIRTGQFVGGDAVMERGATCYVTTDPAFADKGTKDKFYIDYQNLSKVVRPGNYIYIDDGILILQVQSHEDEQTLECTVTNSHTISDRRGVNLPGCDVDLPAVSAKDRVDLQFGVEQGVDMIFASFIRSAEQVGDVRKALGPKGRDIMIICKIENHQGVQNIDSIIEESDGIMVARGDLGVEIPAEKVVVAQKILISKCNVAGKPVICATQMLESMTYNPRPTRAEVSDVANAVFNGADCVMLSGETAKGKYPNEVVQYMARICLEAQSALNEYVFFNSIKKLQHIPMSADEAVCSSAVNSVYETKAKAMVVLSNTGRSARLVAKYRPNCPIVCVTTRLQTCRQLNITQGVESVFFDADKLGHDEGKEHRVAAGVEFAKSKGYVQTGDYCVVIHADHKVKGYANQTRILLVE
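Kinase-Glo luminescence read after 1 h RT reaction of 0.1 nM LmPK with 0.5 mM PEP and 0.1 mM ADP. Activity scaled between uninhibited and enzyme-free controls.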
* hit, by the source's call; ? = inconclusive; / = no result shown; [ ] = dose if it differs, or a comment. This excerpt belongs to a sample that is enriched for hits. Unless noted, calls come from the whole dose curve.

SMILES | SARS PLP yeast | CHX counter | Shiga inhibitor | NS1 function inh | TbPYK inhibitor | LmPK inhibitor
Cc1ccc(NC(=O)Cn2c(/C=C/c3ccccc3)nc3ccccc32)cc1C | -26% | 18* | 19 | -6% | 4% | 5%
O=C(Nc1ccc2c(c1)OCCO2)c1ccc2ccccc2n1 | -5% | 39* | 45* | / | 0% | -13%
O=c1[nH]c(O)c(N=Nc2ccc3c(c2)OCCO3)c(=O)[nH]1 | 3% | 32* | 88* | / | -4% | -25%
COc1ccc(Cn2nnc(C(=O)Nc3ccc4c(c3)OCCO4)c2N)cc1Br | 6% | 17* | 27 | 11% | -2% | -5%
CCOC(=O)C1CCN(S(=O)(=O)c2cc(-c3onc(C)c3C)ccc2OC)CC1 | / | / | / | / | 1% | /
CC(C)(C)NC(=O)CSc1nnc(-c2c[nH]c3ccccc23)o1 | 1% | 28* | 65* | 12% | -8% | 5%
CCCS(=O)(=O)c1nc(S(=O)(=O)c2ccc(C)cc2)c(N(C)Cc2ccccc2)s1 | / | / | / | / | -7% | /
COc1ccc(C(=O)/C=C/c2ccc(OC(=O)c3cc(OC)c(OC)c(OC)c3)cc2)cc1 | 1% | 1 | -5 | 20% | -3% | -4%
CC(C)C(=O)Nc1ccc(NC(=O)c2ccc3c(c2)OCO3)cc1 | -1% | -3 | -2 | 5% | 0% | -2%
CCOC(=O)c1oc2ccc(/C=N/O)c(Cl)c2c1C | -1% | 29* | 37 | 0% | -1% | 4%
CC1CCC/C(=N\NC(=O)Nc2ccccc2)C1 (configuration not stated) | -2% | 27* | 53* | 6% | 1% | 10%
O=C(Oc1ccc(/C=N/NC(=O)c2ccccn2)cc1)c1ccc(Br)cc1 | / | / | / | / | -4% | /
CCC(=O)N1CC2(CC(c3cccc(NC(=O)CC(c4ccccc4)c4ccccc4)c3)=NO2)C[C@H]1C(N)=O (some centres not stated) | -2% | -3 | -4 | -5% | -8% | 3%
CC(C)Sc1cc(Cl)nc(NC(=O)Nc2ccccc2)n1 | -1% | 29* | 50 | 1% | 2% | -5%
COCCNc1oc(-c2ccc(C)cc2)nc1C#N | -4% | 23* | 66 | -6% | -3% | 0%
Cc1ccc(CCNC(=O)Cn2ncc3c([nH]c4ccc(C)cc43)c2=O)cc1 | / | / | / | / | -1% | /
COc1cccc(CNC(=O)c2ccc(NC(=O)CC3SC(N4CCCC4)=NC3=O)cc2)c1 (configuration not stated) | -4% | / | / | / | -10% | /
O=C(Nc1cccc2c1CCCC2)c1cc(C2CCCCN2C(=O)c2cccs2)on1 (configuration not stated) | / | / | / | / | -5% | /
COc1cc(CNc2ccc3c(c2)ncn3C(C)C)cc(OC)c1OC | / | / | / | / | 3% | /
CCOc1ccc(C(=O)OC(C)CN2CCCCC2)cc1 (configuration not stated) | 1% | 10 | 26* | 19% | -4% | -4%
CCOc1ccc(NC(=O)Cn2c(=O)n(CCCC(=O)NCCc3ccc(Cl)cc3)c(=O)c3ccccc32)cc1 | / | / | / | / | 3% | /
CCN(CC)C(=O)COc1ccc(-c2ccccc2)cc1 | 1% | 31* | 52 | -37% | -3% | -10%
COCC(C)n1c(C)cc(C(=O)CSc2nc3ccccc3c(=O)[nH]2)c1C (configuration not stated) | 3% | 16* | 45 | 4% | -15% | -1%
Cc1nnc(NC(=O)c2cccc(NC(=O)C(C)C)c2)s1 | 4% | 10 | 49 | 7% | -1% | -1%
Cc1c(NC(=O)CSc2ncccn2)c(=O)n(-c2ccccc2)n1C | 2% | -3 | 15 | / | -3% | 2%
COc1cc(Cl)ccc1OCc1cc(C(=O)N2CCCCCCC2)no1 | 0% | 43* | 84* | -20% | -10% | -10%
C#CCOCCOCCOCCNc1nc(N2CCN(C(=O)Cn3cc(CCO)nn3)CC2)nc(N2CCN(C(=O)[C@H](CCCCN)n3cc(CC(C)O)nn3)CC2)n1 (some centres not stated) | / | / | / | / | -3% | /
C=CCNc1nc(-c2ccc(O)c(C(N)=O)c2)cs1 | 2% | 22* | 45 | -3% | ? | -5%
CC(C)(C)c1ccc(C(=O)NCC(=O)N2CCCC2)cc1 | 3% | 26* | 37 | -1% | 3% | 8%
